Data from PubChem BioAssay AID1903 (Southern Research Specialized Biocontainment Screening …, 2009).
Screen size: about 310,000 compounds; about 1,200 (0.39%) were called active. The rule behind the calls is not given here. Not all results are given here. Entries with a potency or affinity are not part of this list.

Molecular target: Large T antigen (Simian virus 40) (UniProt P03070)
Assay: SV40 large T antigen inhibitors, biochemical (AID 1903)
Settings: SV40 large T antigen ATPase/helicase inhibition assay; at 20 µM; stronger effect = higher value

Large T antigen (Simian virus 40), sequence (P03070 whole entry, looked up): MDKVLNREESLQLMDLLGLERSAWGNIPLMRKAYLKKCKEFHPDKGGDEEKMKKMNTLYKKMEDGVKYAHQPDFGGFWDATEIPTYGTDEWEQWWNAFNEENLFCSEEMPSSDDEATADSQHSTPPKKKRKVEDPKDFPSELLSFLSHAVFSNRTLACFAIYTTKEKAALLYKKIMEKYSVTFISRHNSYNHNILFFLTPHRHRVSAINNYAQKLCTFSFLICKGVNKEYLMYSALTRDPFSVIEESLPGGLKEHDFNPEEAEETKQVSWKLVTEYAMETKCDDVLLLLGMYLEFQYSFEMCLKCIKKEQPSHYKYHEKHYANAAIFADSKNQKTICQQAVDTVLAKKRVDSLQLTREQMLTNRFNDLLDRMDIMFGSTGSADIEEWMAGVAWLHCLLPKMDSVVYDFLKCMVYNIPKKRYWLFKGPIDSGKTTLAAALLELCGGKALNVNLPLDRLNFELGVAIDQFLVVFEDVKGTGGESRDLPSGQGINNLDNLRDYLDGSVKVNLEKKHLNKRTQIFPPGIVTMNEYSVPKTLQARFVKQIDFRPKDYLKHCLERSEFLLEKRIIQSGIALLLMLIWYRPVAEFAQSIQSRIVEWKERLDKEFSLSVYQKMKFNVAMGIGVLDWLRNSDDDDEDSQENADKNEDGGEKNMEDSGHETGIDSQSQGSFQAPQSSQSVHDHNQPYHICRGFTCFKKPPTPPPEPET

inhibition, inactive:
CCOc1ccc(N=Cc2c(O)cc(C)oc2=O)cc1 18.6%
Cc1cccc(N=Cc2c(O)cc(C)oc2=O)c1 7.74%
NC(=O)CN1CCN(S(=O)(=O)c2ccc(Cl)cc2)CC1 4.21%
COc1ccc(C2CC(=O)C=C(O)C2)cc1 (stereo not drawn) 6.5%
COc1ccc(C(C2C(=O)CC(C)(C)CC2=O)C2C(=O)CC(C)(C)CC2=O)cc1 25.9%
CC(=O)N(Cc1cccc(Br)c1)c1ccc(N2CCOCC2)c(Cl)c1 9.14%
Cn1c(COc2ccc3ccccc3c2)nnc1SCC(N)=O -1.72%
Cc1cccc(N=c2oc3cc(O)ccc3cc2C(N)=O)c1 22.6%
NC(=O)c1cc2ccc(O)cc2oc1=Nc1ccccc1 36.3%
CN(C)/C=N/c1c(C#N)cnn1-c1ccccc1 9.99%
CN(CC(=O)Nc1ccc(Cl)c(C(F)(F)F)c1)C(=O)C1CCC1 17.7%
Cc1ccc(N=Cc2sccc2C)cc1C 3.36%
Cc1ccsc1/C=N/N=C/c1sccc1C -8.78%
Cn1c(N)c(S(=O)(=O)N2CCCC2)c(=O)n(C)c1=O 8.94%
CCOc1ccccc1NC(=O)C1CCN(c2ccc(S(=O)(=O)N3CCCC3)cc2)CC1 5.71%
CC(=NCc1ccccc1)C1=C(O)COC1=O 5.76%
NC(=O)c1cc2cc(Br)ccc2oc1=NCc1ccccc1 -0.91%
O=C(CCSc1ccc(Cl)cc1)N1CCN(c2ncccn2)CC1 0.35%
CCn1cc(CN2CCC(C(=O)Nc3ccc(Oc4ccccc4F)cc3)CC2)c(C)n1 10.4%
COc1ccc2c(COC(=O)CCS(=O)(=O)c3ccc(C)cc3)cc(=O)oc2c1 6.52%
CCCC(=O)Oc1ccc2c(C)cc(=O)oc2c1 18.6%
COc1cc(C(C)=O)ccc1OCC(O)CN1CCN(c2c(C)cccc2C)CC1 (stereo not drawn) -5.73%
OCCOc1ccc(C2=NCCO2)cc1 -2.82%
CCN1CCN(CC(=O)Nc2ccc3c(c2)OCO3)C(=O)C1=O 3.32%
CCN(CC)c1ccc(Nc2cc3n(c(=O)n2)CCc2cc(OC)c(OC)cc2-3)cc1 31.5%
COc1ccc(Nc2cc3n(c(=O)n2)CCc2cc(OC)c(OC)cc2-3)cc1 10.4%
CCOc1ccc(N2C(=O)/C(=C/c3ccccn3)SC2=S)cc1 9.29%
COc1ccc(N2CCN(C(=O)CCc3ccc(S(=O)(=O)NC(C)C)cc3)CC2)cc1 11.6%
